Assay results as given in publication PMC4336329 (PLoS ONE, 2015).
About 14,000 (4.5%) of roughly 310,000 compounds showed an effect of 50% or more. The effect is printed as a negative number. This is one part of a sample in which strong results are shown more often than they occur.

Each molecule was assayed against human ether-à-go-go-related gene (hERG) potassium channel (human, UniProt Q12809) (assay: primary screen, population patch clamp on CHO cells stably expressing hERG; higher = less effect of the substance).
Sequence of human ether-à-go-go-related gene (hERG) potassium channel (Q12809 whole entry, looked up): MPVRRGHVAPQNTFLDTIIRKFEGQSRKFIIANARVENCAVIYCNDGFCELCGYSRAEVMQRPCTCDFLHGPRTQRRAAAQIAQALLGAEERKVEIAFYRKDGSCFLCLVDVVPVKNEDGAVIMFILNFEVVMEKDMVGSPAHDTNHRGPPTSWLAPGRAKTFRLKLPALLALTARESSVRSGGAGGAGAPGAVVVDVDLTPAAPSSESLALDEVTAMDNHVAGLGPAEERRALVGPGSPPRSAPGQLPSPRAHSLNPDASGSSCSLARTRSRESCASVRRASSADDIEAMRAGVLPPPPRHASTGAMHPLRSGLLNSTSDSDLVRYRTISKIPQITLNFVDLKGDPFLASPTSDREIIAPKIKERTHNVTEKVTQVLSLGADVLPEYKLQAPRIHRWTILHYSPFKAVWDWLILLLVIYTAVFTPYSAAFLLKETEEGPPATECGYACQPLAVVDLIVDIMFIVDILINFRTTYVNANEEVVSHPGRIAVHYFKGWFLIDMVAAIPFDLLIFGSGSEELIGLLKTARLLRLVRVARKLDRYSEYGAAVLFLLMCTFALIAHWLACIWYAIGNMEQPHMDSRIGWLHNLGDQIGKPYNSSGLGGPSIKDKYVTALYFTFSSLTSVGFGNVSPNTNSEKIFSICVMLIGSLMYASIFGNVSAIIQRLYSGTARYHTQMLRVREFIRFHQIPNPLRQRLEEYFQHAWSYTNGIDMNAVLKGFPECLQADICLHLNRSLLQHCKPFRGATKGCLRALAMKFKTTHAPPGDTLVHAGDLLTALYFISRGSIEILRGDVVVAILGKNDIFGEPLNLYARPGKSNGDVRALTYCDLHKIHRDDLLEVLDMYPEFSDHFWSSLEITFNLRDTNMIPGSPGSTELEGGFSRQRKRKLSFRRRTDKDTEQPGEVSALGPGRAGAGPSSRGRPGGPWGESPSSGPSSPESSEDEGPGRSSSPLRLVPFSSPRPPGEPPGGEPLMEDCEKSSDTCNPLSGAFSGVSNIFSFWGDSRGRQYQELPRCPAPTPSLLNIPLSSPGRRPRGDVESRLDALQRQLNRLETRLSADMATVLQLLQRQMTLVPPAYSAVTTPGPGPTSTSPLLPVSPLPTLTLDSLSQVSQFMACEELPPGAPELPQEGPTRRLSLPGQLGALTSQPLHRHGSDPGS
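Further: peak tail current of the secondary pulse compared with the same well before compound.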

SMILES | hERG current change (%, negative = inhibition) at 10uM
CCCCn1c(N)c(N(CCOC)C(=O)C2CC(=O)N(c3cccc(SC)c3)C2)c(=O)[nH]c1=O (stereo not shown) | 14.4%
CCOc1ccccc1C1CC(c2ccc(Br)cc2)Nc2nc(N)nn21 (stereo not shown) | -55.1%
Cc1nn(-c2ccccc2)c(C)c1NC(=O)COC(=O)CCc1ccccc1 | -10.2%
Cc1ccc(CSCC(=O)N(C)CC(=O)Nc2ccccc2C(F)(F)F)cc1 | -0.53%
CC1CCN(c2ccc(C(=O)Nc3ccc4c(c3)OCO4)cc2[N+](=O)[O-])CC1 | 7.17%
CCOC(=O)C(CSCc1ccccc1)NC(=O)OC(C)(C)C (stereo not shown) | -14.8%
O=C(c1ccccc1)c1c2c(cc3sc4ccccc4[n+]13)-c1cccc3cccc-2c13.[Br-] | -76.8%
COCC1CCCCN1Cc1cn[nH]c1-c1ccc(OC)cc1OC (stereo not shown) | -25.5%
O=C(CCN1C(=O)c2ccccc2C1=O)OCN1C(=O)c2ccccc2C1=O | -11.5%
Cc1cc(C(=O)N2CCN(Cc3ccccc3)CC2)ccc1[N+](=O)[O-] | -32%
O=C(CSc1nnnn1-c1cccc2ccccc12)Nc1ccc(N2CCOCC2)c(Cl)c1 | 2.68%
CC(C)c1ccc(S(=O)(=O)c2n[nH]n3c2nc(=O)c2ccccc23)cc1 | -16.7%
CCOc1ccc(-n2c(SCc3cc(=O)oc4cc(C)c(C(C)C)cc34)nnc2-c2cccnc2)cc1 | -37.2%
O=C(O)CCN(CC(=O)c1ccc(Cl)cc1)S(=O)(=O)c1ccc([N+](=O)[O-])cc1 | -13.7%
COc1ccc(OC)c(C(O)c2coc3ccc(O)c(CN4CCOCC4)c23)c1 (stereo not shown) | -11.4%
Cc1ccc(C2=C(CC(=O)O)C(=O)CC2)cc1 | 12.1%
Cc1[nH]c2ccc(F)cc2c1CCN(Cc1ccncc1)C(=S)Nc1ccc(F)cc1 | -38.4%
Cc1nn(Cc2nnc(SCC(=O)Nc3ccc(Cl)cc3)n2C)c(C)c1[N+](=O)[O-] | -22.9%
Cc1ncc([N+](=O)[O-])n1CC(=O)Nc1ccc(F)cc1F | 13.3%
Cc1ccccc1OCCCCn1c(CO)nc2ccccc21 | -45.1%
Cc1cccn2c(=O)c3cc(C(=O)NC(C)C)c(=N)n(Cc4ccncc4)c3nc12 | -72.4%
O=c1c2ccccc2nnn1CSc1nnc(-c2cccs2)n1Cc1ccccc1 | -62.6%

SMILES | hERG current change (%, negative = inhibition) at 10uM
CC(/C=N\NC(=O)CN1CCN(Cc2ccccc2)CC1)=C\c1ccco1 | -53.6%
CCC1=NN2C(=N)/C(=C\c3cccn3-c3c(C)cccc3C)C(=O)N=C2S1 | -79.4%
Cc1ccc(S(=O)(=O)N2CCN(Cc3ccccc3C(F)(F)F)CC2)cc1 | -5.53%
Cc1ccc2nc(N3CCC(C(=O)N4CCC5(CC4)OCCO5)CC3)sc2c1 | -19.8%
COc1ccc(OC)c(CN2CCN(C(=O)c3cccc4ccccc34)CC2)c1.O=C(O)C(=O)O | -2.37%
O=[N+]([O-])c1cc([N+](=O)[O-])c(Oc2c(F)ccc(F)c2F)cc1NN1CCCCC1 | 19.8%
CCn1c(C(C)NC(=O)c2cccc(C)c2)nc2ccccc21 (stereo not shown) | -19.6%
O=C1/C(=C\c2cccnc2)CN(Cc2ccccc2)C/C1=C\c1cccnc1 | -29.4%
O=C(/C=C/c1cn(CC(O)CN2CCCCCC2)c2ccccc12)c1cccs1 (stereo not shown) | -75.2%
COc1ccc(N(CC(=O)NCCSCc2ccco2)S(=O)(=O)c2ccccc2)cc1 | -9.08%
COc1ccc(N2CC(C(=O)NCc3nnnn3-c3ccc(C)c(C)c3)CC2=O)cc1 (stereo not shown) | -19.6%
COc1ccc(S(=O)(=O)N2CCC(C(=O)N[C@@H](C)C(=O)NC3CCCC3)CC2)cc1 | 13.4%
CCn1c(SCC(=O)N/N=C/C=C/c2ccco2)nnc1-c1ccccc1 | -34.7%
Cc1ccc(-c2nc(CN3CCCC(C(=O)N4CCOCC4)C3)c(C)o2)cc1 (stereo not shown) | -37.5%
O=C(Nc1ncc(Cc2ccccc2)s1)C1COc2ccccc2O1 (stereo not shown) | -0.581%
Cn1ccnc1C(=O)c1cc(=O)c2ccccc2o1 | 8.14%
CCOC(=O)c1c(-c2ccccc2)oc2ccc(O)c(CN3CCN(C)CC3)c12 | -23.5%
COc1ccc(C(=O)C2CCCN(CCO)C2)c(C)c1 (stereo not shown) | 4.23%
O=C(c1ccc([N+](=O)[O-])cc1)N1CCN(C(=O)c2cccnc2)CC1 | -15.7%
Cc1ccc2c(CC(=O)OCc3cc(=O)n4c(n3)sc3ccccc34)coc2c1 | 5.05%
CCN(CC)CC(C)CNC(=O)C1(O)c2ccccc2NC(=O)N1c1ccc(Cl)c(Cl)c1 (stereo not shown) | 3.31%
Cc1nonc1C1CCCN1Cc1cn[nH]c1-c1ccc(-c2ccccc2)cc1 (stereo not shown) | -24.6%

SMILES | hERG current change (%, negative = inhibition) at 10uM
CCOC(=O)c1c(-c2ccc(C)o2)csc1NC(=O)COC(=O)c1cccs1 | -12%
N=c1c(C(=O)NCC2CCCO2)cc2c(=O)n3ccccc3nc2n1Cc1cccnc1 (stereo not shown) | -72.9%
O=c1cc(C(F)(F)F)c2sc(N3CCCCC3)nc2[nH]1 | 20.1%
CC(C)Cn1c(N)c(C(=O)COC(=O)c2ccc(O)cc2)c(=O)n(C)c1=O | -10.6%
c1ccc2c(CCNc3ncnc4nc[nH]c34)cccc2c1 | -6.53%
CC(=O)Nc1ccc(Nc2nnc(-c3ccc(C)c(S(=O)(=O)NCC4CCCO4)c3)c3ccccc23)cc1 (stereo not shown) | -5.1%
COc1ccccc1CNC(=O)CCc1c(C)nc2cc(-c3ccccc3OC)nn2c1C | -11.5%
O=C(NCCN1CCOCC1)C1CCN(Cc2ccccc2O)CC1 | 19.2%
Cn1c(SCC(=O)N2CCCC2)nc2cccnc21 | 16.9%
COc1ccc(-c2[nH]ncc2CN2CCCOc3c(cccc3OC)C2)c(OC)c1 | -48%
COc1cc2ccccc2cc1C(=O)N1CCCCC1 | -0.827%
CCCCc1c(C)nc2ccccc2c1SCCC(=O)O | 14.8%
N=c1c(C(=O)NCC2CCCO2)cc2c(=O)n3ccccc3nc2n1Cc1ccc(Cl)cc1 (stereo not shown) | -77.2%
COc1ccc(C2(C(=O)NCCCN3CCOCC3)CCOCC2)cc1.Cl | 10.6%
CCOC(=O)c1cc(C)[nH]c(=S)c1C#N | -23.4%
CCCCN(CC)CCNC(=O)c1nn(-c2ccc(OC)cc2)c(=O)c2c1c1ccccc1n2C | 0.748%
Cc1ccc(-n2ncc3c2CC(C)(C)CC3NC(=O)c2ccncc2)cc1 (stereo not shown) | -72.2%
CCOC(=O)c1c(C)nc(C)c(C(=O)OCC)c1-c1ccc(Br)cc1 | -29.7%
Cc1ccc2nc(N(CCCN(C)C)C(=O)c3sc4ccccc4c3Cl)sc2c1.Cl | -29.9%
Cc1cc(C)cc(N/C(N)=N/c2nc(C)cc(C)n2)c1 | -50%
Br.CCCCCCCCn1c2c(c(=N)c3c1CCC3)CCCC2 | -76.1%
COc1nc(NCCO)nc(Nc2ccc([N+](=O)[O-])cc2)n1 | -40.2%

SMILES | hERG current change (%, negative = inhibition) at 10uM
COc1ccc(CN2CCc3ccc(NC(=O)CCc4ccccc4OC)cc3C2)c(O)c1 | -35.2%
Cc1c(Cl)cccc1NC(=S)N(CCCN1CCOCC1)Cc1ccco1 | -43.9%
C=C(C)CCC1(C)NC(=O)N(c2ccccc2)N1 (stereo not shown) | -4.03%
C/C=C/C1=CC(=O)C[C@H](c2ccc(F)cc2)C1 | -34.3%
O=C(Nc1cccc(-c2nnn(CC(=O)N3CCc4ccccc4C3)n2)c1)C1CCC1 | 2.59%
O=C1N=C(N2CCOCC2)S/C1=C\c1ccc(-c2ccccc2Cl)o1 | -15.3%
Cn1c(NC(=O)c2ccc(F)cc2)nc2ccccc21 | 21.5%
CN1CCN(Cc2nc3ccccc3n2C)CC1 | -0.083%
COc1ccc(CC(=O)Nc2cc(NC(=O)Cc3ccc(OC)c(OC)c3)cc(C(=O)O)c2)cc1OC | 14.3%
Cc1c(Br)c([N+](=O)[O-])nn1C(C)C(=O)N1CCc2ccccc2C1 (stereo not shown) | -13.4%
Clc1ccc(C[n+]2c(-c3ccccc3)cc(-c3ccccc3)cc2-c2ccccc2)cc1.[O-][Cl+3]([O-])([O-])[O-] | -79.5%
CCCCC1=CC2=CC(=O)C(C)(OC(=O)CC)C(=O)C2=CN1CCOC (stereo not shown) | -5.6%
Cc1ccccc1C1CCCN(Cc2nc(CC3CC3)no2)C1 (stereo not shown) | -12.7%
COc1cc(C(=O)NC(=S)NNC(=O)c2ccc3c(c2)OCO3)cc(OC)c1OC | 8.08%
CCCC[C@@H]1CNC(=S)N1CCC12CC3CC(CC(C3)C1)C2 | 18.9%
CC(C#N)Sc1ncnc2sc3c(c12)CCC3 (stereo not shown) | 0.835%
CCc1c(C)nc2ncnn2c1Nc1ccc(C)c(C)c1 | -17.6%
Cc1ccccc1C(=O)N1CCC(C(=O)N2CCCc3ccccc32)CC1 | -1.08%
CCN(CC)CCCN=Cc1c(O)n(-c2c(C)cccc2C)c(=O)c2ccccc12 | -34.2%
